Reference: PubChem BioAssay (NCI)
“And” between values parts separate entries of the source, which are not always exact repeats. Identical values can stand only once. The panel holds about 83,000 compounds, 20% with a hit somewhere; the sample as a whole holds those more often.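 Interpretation: 100, growth as untreated; towards 0, rising growth inhibition; 0, no net growth; 0 to -100, cell death. Compounds scoring below 10 were considered active.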 The source made the active and inactive calls.

The molecules below were run on MDA-MB-468 breast (assay: NCI-60 one-dose screen, 48 h (100 = growth as untreated, 0 = no growth, -100 = all killed)). Conditions: 10 µM unless noted.
`O=C(CSc1nc2sc3c(c2c(=O)n1-c1ccccc1)CCCCC3)N/N=C/c1ccc(F)cc1` was tested, and the growth was -3.84% (active). With `O=C(CCl)Oc1ccc(OC(=O)CCl)cc1` the growth was 78.4% (inactive). `CNC1=C([N+](=O)[O-])C(c2ccc(OC)cc2)C(C#N)=C(c2cccs2)O1` (centres undefined) was tested, and the growth was 117% (inactive). For `O=C(CCCCCCN1CC(=O)N2[C@H](c3ccc(Br)cc3)c3[nH]c4ccccc4c3C[C@@H]2C1=O)NO`, the growth was 33.9% (inactive). For `Cc1ccc(O)c(C(=O)c2ccccc2Cl)c1`, the growth was 106% (inactive). In the case of `CCOC(=O)Nc1cc(-c2ccc(C)c(NS(C)(=O)=O)c2)nn2c(C)nnc12`, the growth was -26% (active). `C1C[S+]2CC[S+]1CC2` was tested, and the growth was 101% (inactive). `O=C1CNCCN1` was tested, and the growth was 106% (inactive). In the case of `O=C(Nc1ccc(Cl)cc1)c1cc2ccccc2cc1O`, the growth was 21.4% (inactive) and -6.92% (active). `O=C1CSc2ccccc2N1` was tested, and the growth was 112% (inactive). `FC(F)(F)c1cccc(-c2nnn(Cc3cc(-c4cccc(Cl)c4)no3)n2)c1` was tested, and the growth was 102% (inactive). With `C#CCOc1ccc2ncnc(NCc3cccc(NC(=O)CCl)c3)c2c1` the growth was 4.87% [8.25 µM] (active). In the case of `COc1ccc(C(=O)c2cc(OC)c(OC)c(OC)c2)cc1/C=C/C(=O)c1ccc(O)cc1`, the growth was 34.3% (inactive). In the case of `CCc1ccc(NC(=O)N[C@@H](Cc2cccc(C)c2)C(=O)N[C@@H]2C(=O)N3CCC[C@H]3C(=O)N3CCCC[C@H]3C(=O)N[C@@H](CO)C(=O)N3C[C@H](C)C[C@H]3C(=O)O[C@H]2C)c(F)c1`, the growth was -14.2% (active). For `COc1cc(-c2ccc(-c3ccc(C(=N)N)s3)s2)cc(OC)c1OC`, the growth was 23.8% (inactive). With `CCN(CC)c1ccc(/C=N\NC(=O)/C=C/C=C/c2ccc3c(c2)OCO3)c(O)c1` the growth was 13.4% (inactive). In the case of `O=S(=O)(CCN1CCOCC1)Nc1cncc(-c2ccc3ncnc(Nc4ccc(F)c(Cl)c4)c3c2)c1`, the growth was -23.1% (active). With `COc1ccc(/C=C/c2c(C(=O)/C=C/c3ccccc3)c(C)nc3ccccc23)cc1` the growth was 12.8% (inactive). With `CCSc1ccc([C@@H]2[C@@H](N)C(=O)N2c2cc(OC)c(OC)c(OC)c2)cc1` the growth was 17% (inactive). For `CCOc1ccccc1/C=N\N=C(N/N=C/c1ccccc1OCC)N/N=C/c1ccccc1OCC`, the growth was -30.4% (active). `Fc1ccc(C2CC(c3cccc(Nc4ccncc4)c3)=NN2c2cc(Cl)cc(Cl)c2)cc1` (centres undefined) was tested, and the growth was 37.6% (inactive). In the case of `O=c1cc/c(=N\Nc2ccccc2)c(=O)/c1=N/Nc1ccccc1`, the growth was 106% (inactive). For `CNC(=O)c1cc(Oc2ccc3c(c2)sc2nc(-c4cc(OC)c(OC)c(OC)c4)cn23)ccn1`, the growth was 4.35% (active). For `FC(F)(F)c1cccc(Nc2ccccc2)c1`, the growth was 92.7% (inactive). `CC(C)CCCCCOC(=O)c1ccccc1SSc1ccccc1C(=O)OCCCCCC(C)C` was tested, and the growth was 109% (inactive). In the case of `CN(C)S(=O)(=O)c1ccc(-c2nc(C(Cl)Cl)nc3cc(-c4ccc(F)cc4)nn23)cc1`, the growth was -46.2% (active). `CCc1ccc(C2=C(O)C(=O)C(c3ccc(CC)cc3)=C(O)C2=O)cc1` was tested, and the growth was -2.72% (active). For `Clc1ccc(-c2nnc(-c3cccc4ccccc34)o2)cc1`, the growth was 19.1% (inactive). With `COc1ccc(-c2nc(N)ncc2Oc2ccccc2OC)c(O)c1` the growth was -2.89% (active). For `CC1CCN(CCOc2ccc(CNc3ccc4nc(CCC5CCCCC5)[nH]c4c3)cc2)CC1`, the growth was 14.2% (inactive). In the case of `C=C1C(=O)O[C@H]2[C@H]1CC/C(COC(=O)NCc1ccc(Cn3c(=O)sn(-c4ccc(OC)cc4)c3=O)cc1)=C\CC[C@@]1(C)O[C@@H]21`, the growth was 17.9% (inactive). `COc1ccc(NC(=O)c2sc3nc(C)c(C(=O)c4ccccc4)cc3c2N)cc1` was tested, and the growth was 83.9% (inactive). `CCCCCCCCn1ccc2cc(NC(=O)Cn3cc(CN4CCCCCC4)nn3)ccc21` was tested, and the growth was -67.2% (active). In the case of `Nc1cc2c(cc1N)-c1cc(N)c(N)cc1C2`, the growth was 105% (inactive). In the case of `Cc1[nH]nc2ccc3nc(-c4ccc5[nH]ncc5c4)c4c(c3c12)CCCC4`, the growth was -6.72% (active). In the case of `N#Cc1c(-c2ccc(Cl)cc2)nc2c(-c3ccccc3)c(Nc3ccccc3)nn2c1N`, the growth was 53.4% (inactive). With `Clc1ccc(-c2nc(-c3ccco3)cn3ccnc23)cc1` the growth was -5.8% (active). `CCCS(=O)(=O)Nc1ccc(F)c(C(=O)c2c[nH]c3ncc(-c4ccc(Cl)cc4)cc23)c1F` was tested, and the growth was 39.3% (inactive). In the case of `Cc1ccc(/C=C2\Oc3ccc(O)c(O)c3C2=O)cc1`, the growth was 58.3% (inactive).
